Laboratory results from the supplement of paper PMC6555819.

Key:
Test in all cases: PBM binding z-score (relative to random genomic background probes); higher = stronger binding; sequences stand for … in GC…GCGATTGACAGCGTAGAATGAAGG
[1] = test system: FXR:RXRa (NR concentration 270 nM, RXRa partner concentration 90 nM)
How it was run: (§1)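 Regression normalization was applied to scanned fluorescence from custom Agilent 4×180K protein-binding microarrays. Before scanning, arrays were incubated 1 h with ligand-free nuclear receptor dimers, and binding was detected with antibodies against each partner (one per run). Binding z-scores use the random background probes as reference.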

[2] = test system: LXRa:RXRa (NR concentration 270 nM, RXRa partner concentration 90 nM)
How it was run: as §1

[3] = test system: LXRa homodimer (NR concentration 270 nM)
How it was run: as §1

[4] = test system: LXRb:RXRa (NR concentration 270 nM, RXRa partner concentration 90 nM)
How it was run: as §1

[5] = test system: LXRb homodimer (NR concentration 270 nM)
How it was run: as §1

[6] = test system: PPARa:RXRa (NR concentration 270 nM, RXRa partner concentration 90 nM)
How it was run: as §1

[7] = test system: PPARg:RXRa (NR concentration 180 nM, RXRa partner concentration 90 nM)
How it was run: as §1

[8] = test system: PPARg:RXRa 270nM:90nM, anti-RXR (NR concentration 270 nM, RXRa partner concentration 90 nM)
How it was run: as §1

[9] = test system: PPARg:RXRa 30nM:10nM, anti-RXR (NR concentration 30 nM, RXRa partner concentration 10 nM)
How it was run: as §1

[10] = test system: PPARg:RXRa 90nM:30nM, anti-RXR (NR concentration 90 nM, RXRa partner concentration 30 nM)
How it was run: as §1

Row | Sequence | PBM binding z-score [1] | PBM binding z-score [2] | PBM binding z-score [3] | PBM binding z-score [4] | PBM binding z-score [5] | PBM binding z-score [6] | PBM binding z-score [7] | PBM binding z-score [8] | PBM binding z-score [9] | PBM binding z-score [10]
1 | CGTCCAAGGTCAATGCTAGGTAAGTGAAAGCATT | 5.28 | 4.48 | 0.161 | 3.61 | 0.552 | 5.13 | 3.69 | 4.15 | 0.806 | 2.86
2 | ACTCGGAGGAGAAAGGTCAGAGCTACGCCAGTGA | 2.6 | 3.16 | 0.746 | 2.72 | -0.215 | 3.8 | 3.76 | 4.3 | 2.61 | 4.29
3 | CCTAGCAGGCCAGGGTCAGTCAAGCATTTCGCTT | 0.838 | 0.841 | -0.832 | 1.08 | -1.29 | 1.85 | -0.277 | 0.376 | -0.624 | -0.0858
4 | GCATATAGGTAATACAAGGTAAAAGTCCGATTGT | 1.02 | 0.511 | -0.476 | -0.189 | -0.093 | 0.669 | 1.14 | 0.607 | -0.0355 | 0.325
5 | ACCAGCAGGCCAAGTTTGGGTCACTCAAACAAAG | 0.266 | -0.108 | -0.521 | 0.635 | -0.887 | 1.31 | -0.217 | 0.223 | -0.767 | -0.323
6 | TCGAGTAGGATAGGGGCATTCAGAATGGCGTCGA | 0.0392 | -0.388 | -0.671 | 0.283 | -0.491 | 0.262 | 0.0969 | 0.573 | 0.884 | 0.812
7 | CAAACTAGGTCACGAACGGTCAAAGTCGAATGAC | 5.85 | 7.42 | 4.34 | 5.78 | 1.18 | 5.62 | 9.57 | 8.01 | 5.99 | 7.93
8 | GCGACTGGGGCAATGCAGGTTACCATAAGGTTGG | 0.0254 | 0.655 | -0.566 | 0.504 | -0.824 | 1.78 | 1.65 | 1.26 | -0.113 | 0.69
9 | CAAACTAGGTCAAGAGGTCAAATTCCGCTTCCCG | 7.41 | 6.59 | 7.45 | 6.01 | 2.95 | 6.83 | 9.67 | 8.42 | 7.02 | 8.9
10 | CCGACTGGGGCCAAGGTTACCATACTCAGTACGA | 0.714 | 0.334 | -0.174 | 0.728 | -0.267 | 1.91 | 3.85 | 4.51 | 1.74 | 3.8
11 | GTTTGTAGATCAAGGTTAAGAAAGACTAAGCTAA | 0.943 | 1.64 | 0.556 | 0.954 | 0.547 | 1.84 | 1.93 | 2.88 | 1.48 | 2.65
12 | CCGACTGGGGCAAGGTTACCGTAACGCACAGCCA | 0.11 | 0.127 | -0.449 | 0.456 | -1.12 | 1.87 | 2.6 | 3.45 | 0.963 | 2.8
13 | CAAACTAGGTCAAGAGGTAAAAGTCCGCTTCCCG | 4.11 | 3.15 | 0.451 | 2.2 | 0.356 | 5.2 | 8.8 | 7.58 | 5.87 | 7.82
14 | ATCTCTAGGTAAGACTCAGCTCAGTGAAGAACGC | 0.197 | 0.324 | 0.483 | -0.157 | 0.984 | -0.198 | 0.0541 | -0.171 | 0.317 | 0.109
15 | TCTAGTTGGTCAAAGGTCATACACTCGAAATGCG | 5.83 | 6.03 | 4.66 | 5.62 | 2.02 | 6.59 | 10.8 | 9.47 | 9.65 | 10.2
16 | TCAATTAGTTGATTAGGGCAACCGAAACAGCGGA | 0.579 | 0.188 | -0.056 | 0.445 | -0.277 | 0.882 | 0.217 | 1.6 | 3.41 | 2.45
17 | TCTAGCAGGTCAGAGGGTCACTCAAGAGGTACGG | 4.13 | 3.26 | 0.192 | 2.87 | -0.436 | 4.54 | 4.39 | 5.27 | 3.71 | 5.21
18 | CCTACTTGGCCACGAAAGGTCATTGATTCAGTGA | 4.07 | 5.32 | 5.29 | 4.61 | 1.16 | 4.46 | 1.84 | 3.31 | 1.01 | 2.5
19 | TCTATTAGTTCAAGGGCAACCGACGAGTCCGTTT | 1.82 | 1.97 | 1.24 | 1.45 | 0.602 | 2.23 | 0.394 | 2.66 | 3.94 | 3.37
